ChEMBL document CHEMBL1157539, “Thousands of chemical starting points for antimalarial lead identification” (Nature, 2010)

Legend:
Type in all cases: functional
Plasmodium falciparum [1] = experiment: GSK_TCMDC: Inhibition of Plasmodium falciparum 3D7 in whole red blood cells, using parasite LDH activity as an index of growth. Test compounds present at 2uM
Plasmodium falciparum [2] = experiment: GSK_TCMDC: Inhibition of Plasmodium falciparum Dd2 in whole red blood cells, using parasite LDH activity as an index of growth. Test compounds present at 2uM
HepG2 = experiment: GSK_TCMDC: Percent inhibition of human HepG2 cell line. Test compounds present at 10uM.

Row | SMILES | Inhibition (Plasmodium falciparum [1]) [%] | Inhibition (Plasmodium falciparum [2]) [%] | Inhibition (HepG2) [%]
1 | CNC(=O)Cc1ccc(C(=O)Nc2cccc(-c3cccc(-c4nc5cc(C(F)(F)F)ccc5[nH]4)c3)c2)cc1 | 95 | 37 | 40
2 | Cc1cccc(C)c1OC(=O)C(C)C(O)C1(Sc2ccccc2)CCN(C)CC1 (stereo not given) | 98 | 92 | 23
3 | Nc1cccc(CNCc2ccc(-c3ccc(-c4nc5cc(C(F)(F)F)ccc5[nH]4)s3)cc2)c1.O=C(O)C(F)(F)F | 100 | 98 | 28
4 | COc1ccc(C=NNc2cc(C)nc3ccc(OC)cc23)c(OC)c1 | 100 | 95 | 23
5 | COc1ccccc1CN1CCC(CNC(=O)c2cc(-c3ccc(N(C)C)cc3)cs2)C1.O=C(O)C(F)(F)F (stereo not given) | 82 | 16 | 17
6 | O=C(Nc1ccc(Br)cc1)c1cc(Br)ccc1NS(=O)(=O)c1ccc(C(F)(F)F)cc1 | 100 | 56 | 53
7 | O=C(Nc1cccc(-c2cccc(-c3nc4ccccc4[nH]3)c2)c1)c1csnn1 | 90 | 27 | 31
8 | COc1ccc2nccc([C@@H](O)CN3CCC(NCc4cnc5c(c4)NC(=O)CS5)CC3)c2c1.O=C(O)C(=O)O | 87 | 29 | 0
9 | CC(C)c1cc(N)c2cc(NC(=O)COCC(=O)Nc3ccc4nc(C(C)C)cc(N)c4c3)ccc2n1 | 95 | 95 | 0
10 | C=CCN1C(=O)C(C(C)=O)=C(O)C1c1ccccc1 (stereo not given) | 93 | 97 | 41
